According to the supplement of paper PMC3334620:
Whole data set: some 33,000 sequences, median “E-score (-0.5 to 0.5)” near -0.043, cut for the highest 2% near 0.37. This is one part of a sample in which the highest values are shown more often than they occur.

target: T1, Upc2 (UniProt Q12151); experiment: PBM E-score (8-mer binding enrichment) (E-score (-0.5 to 0.5)); higher = stronger / more preferred TF binding; conditions: protein concentration: 200 nM; construct: GST-full length
T1 sequence: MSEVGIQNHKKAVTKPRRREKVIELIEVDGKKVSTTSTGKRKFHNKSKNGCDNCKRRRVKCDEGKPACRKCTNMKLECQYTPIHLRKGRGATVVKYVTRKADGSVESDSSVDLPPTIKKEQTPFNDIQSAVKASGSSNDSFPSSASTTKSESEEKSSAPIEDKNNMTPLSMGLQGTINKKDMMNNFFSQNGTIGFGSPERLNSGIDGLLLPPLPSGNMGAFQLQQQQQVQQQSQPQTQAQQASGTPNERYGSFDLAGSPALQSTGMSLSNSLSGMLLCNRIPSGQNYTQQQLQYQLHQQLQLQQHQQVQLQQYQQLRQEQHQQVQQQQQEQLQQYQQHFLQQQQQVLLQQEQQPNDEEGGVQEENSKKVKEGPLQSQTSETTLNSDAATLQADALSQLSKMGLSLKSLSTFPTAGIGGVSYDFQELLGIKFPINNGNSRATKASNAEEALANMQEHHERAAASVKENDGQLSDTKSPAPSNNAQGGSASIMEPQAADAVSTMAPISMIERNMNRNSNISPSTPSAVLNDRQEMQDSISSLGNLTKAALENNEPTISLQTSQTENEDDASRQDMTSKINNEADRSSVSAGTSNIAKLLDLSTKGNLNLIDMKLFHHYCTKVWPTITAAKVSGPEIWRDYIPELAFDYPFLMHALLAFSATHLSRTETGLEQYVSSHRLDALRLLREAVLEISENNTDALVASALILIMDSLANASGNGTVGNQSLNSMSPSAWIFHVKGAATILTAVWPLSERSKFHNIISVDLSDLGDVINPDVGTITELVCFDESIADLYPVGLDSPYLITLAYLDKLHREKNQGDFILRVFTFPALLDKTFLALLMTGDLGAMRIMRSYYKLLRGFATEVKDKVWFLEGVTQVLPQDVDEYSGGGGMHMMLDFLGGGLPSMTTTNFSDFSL
Description: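 Universal 'all 10-mer' protein binding microarrays (Agilent AMADID 015681) probed with GST-tagged S. cerevisiae TFs (full-length or DBD) made by in vitro transcription/translation (PURExpress), about 100-200 nM. Bound TF was detected with fluorescent anti-GST. Each ungapped 8-mer (which stands for itself and its reverse complement) is scored by the PBM enrichment score (E-score), a modified Wilcoxon-Mann-Whitney statistic from -0.5 to +0.5, computed with the Universal PBM Analysis Suite. Scale: above 0.35 generally sequence-specific binding.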

Row | Sequence | PBM E-score
1 | CGGTACAA | 0.222
2 | ATTACCAA | -0.131
3 | GGTATAGA | 0.111
4 | GTTAGCGA | 0.194
5 | CCATCGAA | -0.132
6 | ACCCGTAT | 0.396
7 | AATCCAGG | 0.0108
8 | AGATATGC | -0.186
9 | CACCGTAG | 0.0923
10 | CTCTCGTC | 0.0223
11 | GCGTATAA | 0.444
12 | ATACGATG | 0.473
13 | CAACTTCA | -0.0217
14 | CTCATACC | 0.051
15 | CGAAACGA | 0.447
16 | CGTCTAGA | 0.121
17 | GACGTAGA | 0.054
18 | AAGAGACG | 0.102
19 | AGACCCAT | -0.186
20 | ACTCTATA | 0.0319
21 | GCGTACAC | 0.33
22 | CAATGGCG | -0.141
23 | CCTGTAAA | -0.0269
24 | CATACCAG | -0.0446
25 | ATCACAGA | -0.155

Row | Sequence | PBM E-score
26 | CACAGGCG | -0.208
27 | ACAAACGC | 0.225
28 | ACGAGCCC | 0.358
29 | GGTATGAA | 0.0119
30 | CCGTATCG | 0.319
31 | ATAGGGAT | -0.0755
32 | GTACGGAC | 0.35
33 | CTCTTCCA | -0.0797
34 | CTATTGAC | -0.166
35 | ACGTATCA | 0.254
36 | GTTAACGA | 0.442
37 | AATAAACT | -0.0754
38 | CAGATGGC | -0.0004
39 | CCTTCCAA | -0.216
40 | CCATACGG | 0.396
41 | CTTCGTCA | -0.0302
42 | AGACGACA | 0.104
43 | ATCGATTG | 0.0896
44 | CTGGTATC | -0.187
45 | AGATACGC | 0.201
46 | CCGGGGAA | -0.23
47 | ACTCGGAT | 0.252
48 | AACGTACA | 0.266
49 | ACATTCGT | 0.375
50 | GACGAAGA | -0.0247

Row | Sequence | PBM E-score
51 | GGTATGGA | -0.146
52 | TAACGTTA | 0.102
53 | CAGGTGAG | -0.277
54 | ACGAGCCA | 0.408
55 | TGAAGGCA | -0.0834
56 | CACAGGGA | -0.233
57 | GGCCTCTA | -0.0932
58 | CGTCGTTC | 0.464
59 | CCTACAGC | -0.334
60 | AAGGAAAG | -0.171
61 | GCTCGCTA | 0.196
62 | GGCTTTTA | -0.157
63 | CGGGAACG | 0.404
64 | GAGAGTAC | 0.0133
65 | TTACTGAA | 0.182
66 | ACTTTATA | 0.127
67 | GCCTCCCC | -0.149
68 | AACGAGAG | 0.425
69 | CAACGAAG | 0.235
70 | GAATACGC | 0.175
71 | CAGTCGTC | -0.106
72 | AGCGACGA | 0.185
73 | CCTAAACA | -0.063
74 | ACTCGTAG | 0.353
75 | ACGCTGGA | 0.0743

Row | Sequence | PBM E-score
76 | ACGATCGG | 0.295
77 | AGAGCATA | -0.0221
78 | GCGTACGC | 0.281
79 | TACGAGAA | 0.447
80 | ACCCTCGT | 0.419
81 | CCTACGAA | 0.228
82 | ACTCGTCT | 0.167
83 | CACTTCAA | -0.0335
84 | AACTTTGT | -0.172
85 | CTGACGTA | 0.164
86 | AAACGAGT | 0.477
87 | CGTACCTA | 0.376
88 | CTACGGGC | -0.0221
89 | CAACGAGA | 0.314
90 | AAGATTGA | -0.156
91 | TTACTCAA | 0.0201
92 | ACGTACGA | 0.431
93 | TATACGCA | 0.449
94 | CACGAAAA | 0.134
95 | CTTGAAGC | -0.183
96 | TATGCGCA | 0.0561
97 | ATACGGAA | 0.372
98 | AAACGACC | 0.458
99 | AAACGATC | 0.447
100 | GTATAAAC | 0.4

Row | Sequence | PBM E-score
101 | ACGTTTAT | 0.313
102 | TAACGACA | 0.381
103 | ACTTACGA | 0.382
104 | ACCAGTGG | -0.247
105 | GCGTACTA | 0.0874
106 | CCGTACAG | 0.418
107 | ATTGATAC | 0.173
108 | CCGTCCAC | -0.0949
109 | GAGTATAC | 0.315
110 | CATCTTCA | -0.263
111 | GCCCTTTA | -0.0758
112 | ACTCGTCA | -0.0246
113 | ATCGTAAT | 0.287
114 | GGATACTA | -0.183
115 | TCGCATAA | 0.383
116 | CTTCGTGA | 0.112
117 | GAATCGCA | -0.0934
118 | CCTTGCAA | -0.115
119 | ACAGTTTC | -0.0564
120 | AGCGTATG | 0.268
121 | CGCGTACA | 0.35
122 | AGCCACAC | -0.00233
123 | CCTAGTGC | -0.199
124 | CCCATACA | -0.22
125 | AAACGGTA | 0.367

Row | Sequence | PBM E-score
126 | ACAAGGTA | 0.104
127 | GTCGTTCA | 0.467
128 | AGCGAGCT | 0.225
129 | GCGAACGC | 0.158
130 | CCTCGTAC | 0.477
131 | ATATGGTA | 0.158
132 | CACAAACA | -0.0461
133 | ATGACTCA | 0.029
134 | TCAGATGA | -0.197
135 | CTGTAAAG | -0.0138
136 | AGATCGTA | 0.387
137 | GCCGCGTA | 0.271
138 | AACCGGTT | 0.107
139 | ATTGGGAC | -0.218
140 | GATCGATC | -0.03
141 | CACGAGAG | 0.0635
142 | AGTTGGCA | 0.0278
143 | AAACGGGG | 0.398
144 | ATCGTTAC | 0.264
145 | CGAGCATA | 0.175
146 | CTCGTTAC | 0.36
147 | CGTTAAAA | 0.364
148 | ACGACGCA | 0.389
149 | CACAGATA | -0.136
150 | GAATACGA | 0.439

Row | Sequence | PBM E-score
151 | TAACGAGA | 0.391
152 | GACGAGTC | 0.0657
153 | ACTTCACG | 0.0222
154 | AACGTAAC | 0.245
155 | ATCGAGAT | -0.0275
156 | AAACCAAA | 0.118
157 | CCACCAGA | -0.0981
158 | CATCACTA | -0.183
159 | GGAAGAAA | -0.136
160 | ACGAAAGG | 0.32
161 | CAACGACC | 0.221
162 | GAACGACA | 0.437
163 | CGTTACGC | 0.282
164 | GTACGATA | 0.445
165 | CATACCCC | -0.0287
166 | CCCGTATC | 0.339
167 | AGTTGATA | -0.0653
168 | AAACGAAG | 0.464
169 | GCATACGC | 0.296
170 | ACGTATAA | 0.437
171 | AGTTCGTG | 0.158
172 | CGTGCTTC | 0.014
